Results from paper PMC7862700, “An all-to-all approach to the identification of sequence-specific readers for epigenetic DNA modifications on cytosine”.

Experiments:
Assay in all cases: DAPPL (digital affinity profiling via proximity ligation, sequencing); 10 mM Tris-HCl pH 7.5, 50 mM NaCl, 1 mM DTT, 4% glycerol, room temperature, 30 min; GST-TFs on glutathione beads, 16-mer random dsDNA library, 0.1% formaldehyde crosslink after washing; high values mean tight binding
[1] = molecular target: T1, FEV (Homo sapiens, UniProt Q99581 1-238); conditions: protein: recombinant; tags: N-terminal GST; dsDNA, one strand shown
T1 sequence: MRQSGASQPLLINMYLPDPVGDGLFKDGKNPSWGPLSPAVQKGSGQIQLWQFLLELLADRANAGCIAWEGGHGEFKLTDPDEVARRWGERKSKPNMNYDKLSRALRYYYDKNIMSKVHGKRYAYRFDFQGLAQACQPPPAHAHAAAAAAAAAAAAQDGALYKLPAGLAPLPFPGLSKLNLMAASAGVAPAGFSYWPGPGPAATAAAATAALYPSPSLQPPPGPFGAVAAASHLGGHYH
Summary of the method: (§1)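 Pools of DNA-barcoded human transcription factors, expressed in yeast as GST fusions on glutathione beads and combined with a tag-only sample, were incubated with 200 nmole of a 16-mer random double-stranded DNA library. Incubation took 30 min at room temperature in Tris/NaCl/DTT/glycerol buffer and was followed by washing, 0.1% formaldehyde crosslinking, proximity ligation (BsaI/T4 ligase, 1 h, 37 °C), PCR amplification and sequencing on an Illumina NextSeq500. Binding signal is the ratio of a hexamer's read frequency for a factor to its frequency for the tag-only sample.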

[2] = molecular target: ETV5 (Homo sapiens, UniProt P41161 1-510); conditions: protein: recombinant; tags: N-terminal GST; dsDNA, one strand shown
Summary of the method: as §1

[3] = molecular target: HSF1 (Homo sapiens, UniProt Q00613 1-529); conditions: protein: recombinant; tags: N-terminal GST; chain copies: 3; dsDNA, one strand shown
Summary of the method: as §1

[4] = molecular target: T2, SPIC (Homo sapiens, UniProt Q8N5J4 1-248); conditions: protein: recombinant; tags: N-terminal GST; dsDNA, one strand shown
T2 sequence: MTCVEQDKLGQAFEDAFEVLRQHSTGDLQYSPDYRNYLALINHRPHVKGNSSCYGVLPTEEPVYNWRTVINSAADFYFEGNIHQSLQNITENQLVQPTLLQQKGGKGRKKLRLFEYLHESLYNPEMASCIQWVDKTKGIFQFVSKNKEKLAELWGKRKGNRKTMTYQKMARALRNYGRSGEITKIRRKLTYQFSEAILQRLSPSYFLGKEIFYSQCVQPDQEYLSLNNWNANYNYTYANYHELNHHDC
Summary of the method: as §1

[5] = molecular target: ELF4 (Homo sapiens, UniProt Q99607 1-663); conditions: protein: recombinant; tags: N-terminal GST; dsDNA, one strand shown
Summary of the method: as §1

[6] = molecular target: T3, ELK4 (Homo sapiens, UniProt P28324-2 1-405); conditions: protein: recombinant; tags: N-terminal GST; dsDNA, one strand shown
T3 sequence: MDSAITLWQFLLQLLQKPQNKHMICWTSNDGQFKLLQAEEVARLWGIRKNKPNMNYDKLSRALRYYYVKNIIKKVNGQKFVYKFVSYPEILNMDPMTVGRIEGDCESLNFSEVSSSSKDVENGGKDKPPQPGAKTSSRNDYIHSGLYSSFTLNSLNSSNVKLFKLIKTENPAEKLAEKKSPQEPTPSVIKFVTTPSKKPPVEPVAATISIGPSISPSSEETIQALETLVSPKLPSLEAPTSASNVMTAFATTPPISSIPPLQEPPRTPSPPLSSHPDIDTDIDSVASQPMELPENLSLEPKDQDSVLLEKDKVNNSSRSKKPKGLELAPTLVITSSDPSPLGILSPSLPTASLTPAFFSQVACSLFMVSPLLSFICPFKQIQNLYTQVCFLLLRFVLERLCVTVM
Summary of the method: as §1

[7] = molecular target: T4, ETV2 (Homo sapiens, UniProt O00321 1-342); conditions: protein: recombinant; tags: N-terminal GST; dsDNA, one strand shown
T4 sequence: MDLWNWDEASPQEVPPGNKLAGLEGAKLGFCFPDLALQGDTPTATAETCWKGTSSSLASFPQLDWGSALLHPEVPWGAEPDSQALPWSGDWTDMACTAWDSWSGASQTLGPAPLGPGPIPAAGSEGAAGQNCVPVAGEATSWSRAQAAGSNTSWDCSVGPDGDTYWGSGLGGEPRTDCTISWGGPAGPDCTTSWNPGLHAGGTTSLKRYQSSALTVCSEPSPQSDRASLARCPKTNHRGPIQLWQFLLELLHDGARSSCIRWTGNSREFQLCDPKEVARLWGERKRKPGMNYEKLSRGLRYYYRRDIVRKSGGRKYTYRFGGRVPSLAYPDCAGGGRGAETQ
Summary of the method: as §1

[8] = molecular target: T5, ELF3 (Homo sapiens, UniProt P78545 1-371); conditions: protein: recombinant; tags: N-terminal GST; dsDNA, one strand shown
T5 sequence: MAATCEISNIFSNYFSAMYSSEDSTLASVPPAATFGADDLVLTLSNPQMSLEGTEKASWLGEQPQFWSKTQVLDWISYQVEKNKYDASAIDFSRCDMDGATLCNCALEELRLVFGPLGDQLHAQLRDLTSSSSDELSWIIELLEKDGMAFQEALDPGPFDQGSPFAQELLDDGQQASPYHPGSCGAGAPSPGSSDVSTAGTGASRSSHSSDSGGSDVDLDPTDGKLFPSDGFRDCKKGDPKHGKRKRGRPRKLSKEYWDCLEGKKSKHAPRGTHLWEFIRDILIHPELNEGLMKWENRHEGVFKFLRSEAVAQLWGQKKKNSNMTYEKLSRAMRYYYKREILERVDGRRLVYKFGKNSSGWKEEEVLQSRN
Summary of the method: as §1

[9] = molecular target: CRX (Homo sapiens, UniProt O43186 1-299); conditions: protein: recombinant; tags: N-terminal GST; dsDNA, one strand shown
Summary of the method: as §1

[10] = molecular target: ETV1 (Homo sapiens, UniProt P50549 1-477); conditions: protein: recombinant; tags: N-terminal GST; dsDNA, one strand shown
Summary of the method: as §1

Sequence of CRX (O43186 whole entry): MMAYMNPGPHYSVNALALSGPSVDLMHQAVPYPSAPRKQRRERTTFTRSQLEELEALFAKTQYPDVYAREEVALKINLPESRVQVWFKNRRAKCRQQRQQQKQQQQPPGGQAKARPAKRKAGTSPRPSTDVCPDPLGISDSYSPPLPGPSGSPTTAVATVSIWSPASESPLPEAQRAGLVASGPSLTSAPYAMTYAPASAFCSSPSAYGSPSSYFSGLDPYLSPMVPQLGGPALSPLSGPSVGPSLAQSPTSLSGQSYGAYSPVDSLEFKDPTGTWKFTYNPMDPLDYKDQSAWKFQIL
Sequence of HSF1 (Q00613 whole entry): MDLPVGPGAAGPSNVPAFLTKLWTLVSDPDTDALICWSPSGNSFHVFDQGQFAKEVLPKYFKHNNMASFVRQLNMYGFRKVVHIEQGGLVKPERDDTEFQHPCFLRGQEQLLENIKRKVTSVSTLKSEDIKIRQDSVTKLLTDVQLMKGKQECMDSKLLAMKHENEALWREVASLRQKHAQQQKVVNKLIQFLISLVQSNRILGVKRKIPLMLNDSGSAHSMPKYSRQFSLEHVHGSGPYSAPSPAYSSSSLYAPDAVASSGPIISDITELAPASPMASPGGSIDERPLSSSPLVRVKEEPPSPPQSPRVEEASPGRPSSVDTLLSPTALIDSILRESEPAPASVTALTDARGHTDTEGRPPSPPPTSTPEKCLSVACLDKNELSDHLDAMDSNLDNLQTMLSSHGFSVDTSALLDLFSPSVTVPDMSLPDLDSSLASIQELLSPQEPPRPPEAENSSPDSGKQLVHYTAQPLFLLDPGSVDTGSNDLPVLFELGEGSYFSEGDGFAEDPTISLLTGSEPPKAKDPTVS
Sequence of ELF4 (Q99607 whole entry): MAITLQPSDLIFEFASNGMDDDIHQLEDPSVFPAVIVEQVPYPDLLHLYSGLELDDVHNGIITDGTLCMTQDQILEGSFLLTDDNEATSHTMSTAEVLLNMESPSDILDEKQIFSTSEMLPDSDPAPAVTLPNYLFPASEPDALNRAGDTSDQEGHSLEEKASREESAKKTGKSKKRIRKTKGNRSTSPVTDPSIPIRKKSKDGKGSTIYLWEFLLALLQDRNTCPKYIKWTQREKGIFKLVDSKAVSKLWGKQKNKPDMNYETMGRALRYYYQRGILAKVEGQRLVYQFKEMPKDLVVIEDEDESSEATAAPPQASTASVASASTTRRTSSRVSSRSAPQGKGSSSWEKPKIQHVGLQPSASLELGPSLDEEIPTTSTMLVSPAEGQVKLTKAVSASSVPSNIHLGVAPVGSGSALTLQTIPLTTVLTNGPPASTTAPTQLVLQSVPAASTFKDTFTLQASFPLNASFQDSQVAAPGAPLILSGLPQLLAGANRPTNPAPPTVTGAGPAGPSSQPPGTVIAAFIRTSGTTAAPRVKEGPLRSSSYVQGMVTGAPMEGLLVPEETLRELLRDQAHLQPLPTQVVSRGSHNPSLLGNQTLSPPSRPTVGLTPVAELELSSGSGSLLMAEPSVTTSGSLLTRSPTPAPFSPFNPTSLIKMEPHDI
Sequence of ETV5 (P41161 whole entry): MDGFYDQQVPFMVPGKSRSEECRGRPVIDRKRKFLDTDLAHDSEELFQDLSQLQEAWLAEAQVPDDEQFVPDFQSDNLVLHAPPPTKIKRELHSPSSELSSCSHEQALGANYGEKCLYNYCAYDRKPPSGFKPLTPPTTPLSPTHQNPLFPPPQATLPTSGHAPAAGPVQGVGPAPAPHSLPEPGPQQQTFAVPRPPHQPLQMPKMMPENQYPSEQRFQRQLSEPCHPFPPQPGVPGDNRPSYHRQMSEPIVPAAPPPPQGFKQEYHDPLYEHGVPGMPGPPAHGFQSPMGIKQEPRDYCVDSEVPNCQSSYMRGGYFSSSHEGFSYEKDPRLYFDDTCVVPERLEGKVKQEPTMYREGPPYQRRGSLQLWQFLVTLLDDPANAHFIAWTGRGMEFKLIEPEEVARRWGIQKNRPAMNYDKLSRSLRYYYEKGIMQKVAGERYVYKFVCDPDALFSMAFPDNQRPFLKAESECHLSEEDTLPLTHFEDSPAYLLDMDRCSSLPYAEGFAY
Sequence of ETV1 (P50549 whole entry): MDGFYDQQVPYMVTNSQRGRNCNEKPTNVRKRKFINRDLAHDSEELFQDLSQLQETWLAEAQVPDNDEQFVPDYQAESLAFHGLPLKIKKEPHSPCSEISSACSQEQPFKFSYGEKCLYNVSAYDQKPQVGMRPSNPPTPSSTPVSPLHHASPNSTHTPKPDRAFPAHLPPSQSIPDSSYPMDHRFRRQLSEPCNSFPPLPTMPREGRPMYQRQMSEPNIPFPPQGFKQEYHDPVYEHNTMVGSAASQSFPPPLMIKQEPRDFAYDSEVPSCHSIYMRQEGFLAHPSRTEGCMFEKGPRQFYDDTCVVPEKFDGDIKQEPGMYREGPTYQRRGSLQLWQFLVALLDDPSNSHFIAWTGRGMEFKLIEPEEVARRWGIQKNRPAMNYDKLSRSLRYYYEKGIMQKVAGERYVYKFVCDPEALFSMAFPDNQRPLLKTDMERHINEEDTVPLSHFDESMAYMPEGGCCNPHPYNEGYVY

Sequence: AATCTT
- binding signal [1]: 1.29 fold enrichment (6-mer frequency, TF over GST control)
- binding signal [2]: 1.35 fold enrichment (6-mer frequency, TF over GST control)
- binding signal [3]: 2.17 fold enrichment (6-mer frequency, TF over GST control)
- binding signal [4]: 1.38 fold enrichment (6-mer frequency, TF over GST control)
- binding signal [5]: 1.31 fold enrichment (6-mer frequency, TF over GST control)
- binding signal [6]: 1.36 fold enrichment (6-mer frequency, TF over GST control)
- binding signal [7]: 1.38 fold enrichment (6-mer frequency, TF over GST control)
- binding signal [8]: 1.4 fold enrichment (6-mer frequency, TF over GST control)
- binding signal [9]: 2.54 fold enrichment (6-mer frequency, TF over GST control)
- binding signal [10]: 1.39 fold enrichment (6-mer frequency, TF over GST control)
